# Several values for one entry are separate records, joined by “and”; a condition that tells them apart may be missing. Identical values can stand only once. Counter-ions that a name gives are not always drawn. Out of some 5,800 compounds screened, about 620 (11%) showed activity. The entries come from a sample that favours actives as a whole. Unmarked numbers belong to inactive results.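 Rule for the calls: active = score above a cut-off or among the top three wells of a plate; in these data no inactive exceeds 0.85.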
# Tested on: primary human hepatic stellate cells (donor 1)
# Test: scaled lipid accumulation score (0 = DMSO-like, 1 = nortriptyline-like); higher = stronger HSC inactivation (lipid re-accumulation), active = hit call of the paper
# Settings: 48 h
# [1] = library stock concentration: 10 mM
# [2] = library stock concentration: 1 mM
# [3] = library stock concentration: 80 uM
# [4] = library stock concentration: 400 uM
# [5] = library stock concentration: 2 mM
# [6] = library stock concentration: 3.33 mM
smiles,measurement,setting,value
O=C(O)C1CCCNC1 (configuration not stated),scaled lipid accumulation score,,≤ 0
same,scaled lipid accumulation score,[1],0.207
CCCCC[C@@](C)(O)/C=C/[C@@H]1[C@@H](C/C=C\CCCC(=O)O)[C@@H](O)C[C@H]1O [15(R)-15-methyl Prostaglandin F2.alpha.],scaled lipid accumulation score,[2],≤ 0
O=C(OCc1ccccc1)[C@H](O)c1ccccc1 [(R)-benzyl Mandelate],scaled lipid accumulation score,[2],≤ 0
C=C(C)[C@@H](CC=C(C)C)C[C@@]12C[C@@H](CC=C(C)C)C(C)(C)[C@@](CC=C(C)C)(C(=O)C(C(=O)c3ccc(O)c(O)c3)=C1O)C2=O [Garcinol],scaled lipid accumulation score,[3],≤ 0
same,scaled lipid accumulation score,[4],≤ 0
same,scaled lipid accumulation score,[5],≤ 0
same,scaled lipid accumulation score,[1],≤ 0
C[C@@H](N)C1CCC(C(=O)Nc2ccncc2)CC1 (some centres not stated),scaled lipid accumulation score,[6],≤ 0
O=C(O)CCCC[C@@H]1CCSS1 [Thioctic acid],scaled lipid accumulation score,[1],≤ -0.027
CC/C(=C\C(=N\O)C(N)=O)C(C)[N+](=O)[O-] (configuration not stated),scaled lipid accumulation score,[2],≤ 0
CC(C)CCC[C@@H](C)CCC[C@@H](C)CCCC(C)CC(=O)O (some centres not stated) [Phytanic Acid],scaled lipid accumulation score,[2],0.028
O=C(NCCS(=O)(=O)c1ccc(C(F)(F)F)cn1)c1ccc(Cl)cc1,scaled lipid accumulation score,[6],≤ -0.009
same,scaled lipid accumulation score,[1],≤ 0
Cc1nc(Nc2ncc(C(=O)Nc3c(C)cccc3Cl)s2)cc(N2CCN(CCO)CC2)n1 [Dasatinib],scaled lipid accumulation score,[3],≤ 0
same,scaled lipid accumulation score,[4],0.238
same,scaled lipid accumulation score,[5],0.602
same,scaled lipid accumulation score,[6],0.43
same,scaled lipid accumulation score,[1],0.646 and 0.707
Cc1nc(Nc2ncc(C(=O)Nc3c(C)cccc3Cl)s2)cc(N2CCN(CCO)CC2)n1 [listing 1 of 2 here],scaled lipid accumulation score,[5],1.18 (active)
same,scaled lipid accumulation score,[1],1.48 (active)
Cc1nc(Nc2ncc(C(=O)Nc3c(C)cccc3Cl)s2)cc(N2CCN(CCO)CC2)n1 [listing 2 of 2 here],scaled lipid accumulation score,[4],0.775
same,scaled lipid accumulation score,[1],0.677
C=CC(=O)Nc1cccc(Sc2nc(Nc3ccc(N4CCN(C)CC4)cc3)ncc2Cl)c1,scaled lipid accumulation score,[6],≤ 0
same,scaled lipid accumulation score,[1],0.466
O=S(=O)(c1ccccc1)N(CC(F)(F)F)c1ccc(C(O)(C(F)(F)F)C(F)(F)F)cc1,scaled lipid accumulation score,[2],0.1
same,scaled lipid accumulation score,[6],0.164
same,scaled lipid accumulation score,[1],0.741 and 0.112
N#Cc1ccc2c(c1)N(CCCN1CCC(O)CC1)c1ccccc1S2 [Periciazine],scaled lipid accumulation score,[1],0.107
CN1CCCC(CC2c3ccccc3Sc3ccccc32)C1.Cl.O (configuration not stated) [Metixene hydrochloride],scaled lipid accumulation score,,1.12 (active)
CN1CCN(C2Cc3ccccc3Sc3ccc(Cl)cc32)CC1 (configuration not stated),scaled lipid accumulation score,[1],0.378
"C[C@@H](O)CCC[C@@H](O)/C=C/[C@H]1C(O)CC(O)C1CCCCCCC(=O)O (stereo partly drawn) [15(R),19(R)-hydroxy Prostaglandin F1.alpha.]",scaled lipid accumulation score,[2],≤ 0
CC[C@@]1(O)C(=O)OCc2c1cc1n(c2=O)Cc2cc3c(CN(C)C)c(O)ccc3nc2-1 [Topotecan HCl],scaled lipid accumulation score,[6],≤ 0
same,scaled lipid accumulation score,[1],≤ 0
CCc1c2c(nc3ccc(O)cc13)-c1cc3c(c(=O)n1C2)COC(=O)[C@]3(O)CC,scaled lipid accumulation score,[6],≤ 0
same,scaled lipid accumulation score,[1],0.297 and ≤ -0.001
CCc1c2c(nc3ccc(OC(=O)N4CCC(N5CCCCC5)CC4)cc13)-c1cc3c(c(=O)n1C2)COC(=O)[C@]3(O)CC [Irinotecan],scaled lipid accumulation score,[6],0.151
same,scaled lipid accumulation score,[1],0.025
CC[C@@]1(O)C(=O)OCc2c1cc1n(c2=O)Cc2cc3c(CN(C)C)c(O)ccc3nc2-1 [Topotecan hydrochloride hydrate],scaled lipid accumulation score,[1],≤ -0.055
CCc1c2c(nc3ccc(OC(=O)N4CCC(N5CCCCC5)CC4)cc13)-c1cc3c(c(=O)n1C2)COC(=O)[C@]3(O)CC [Irinotecan HCl Trihydrate],scaled lipid accumulation score,[6],≤ 0
same,scaled lipid accumulation score,[1],0.228
CCc1c2c(nc3ccc(OC(=O)N4CCC(N5CCCCC5)CC4)cc13)-c1cc3c(c(=O)n1C2)COC(=O)[C@]3(O)CC [IRINOTECAN HCl )trihydrate)],scaled lipid accumulation score,[1],1.1 (active)
CCc1c2c(nc3ccc(OC(=O)N4CCC(N5CCCCC5)CC4)cc13)-c1cc3c(c(=O)n1C2)COC(=O)[C@]3(O)CC,scaled lipid accumulation score,[1],0.226
CC[C@@]1(O)C(=O)OCc2c1cc1n(c2=O)Cc2cc3c(CN(C)C)c(O)ccc3nc2-1 [Topotecan],scaled lipid accumulation score,library stock concentration: 4.7 mM,≤ 0
CC[C@@]1(O)C(=O)OCc2c1cc1n(c2=O)Cc2cc3c(CN(C)C)c(O)ccc3nc2-1,scaled lipid accumulation score,[1],≤ 0
CCc1c2c(nc3ccc(OC(=O)N4CCC(N5CCCCC5)CC4)cc13)-c1cc3c(c(=O)n1C2)COC(=O)[C@]3(O)CC [Irinotecan hydrochloride],scaled lipid accumulation score,[1],0.299
CC[C@@]1(O)C(=O)OCc2c1cc1n(c2=O)Cc2cc3c(CN(C)C)c(O)ccc3nc2-1 [Topotecan hydrochloride],scaled lipid accumulation score,library stock concentration: 4.4 mM,0.131
same,scaled lipid accumulation score,[1],0.196
N=C(N)N [Guanidine HCl],scaled lipid accumulation score,[6],≤ 0
same,scaled lipid accumulation score,[1],≤ -0.001
N=C(N)N,scaled lipid accumulation score,[1],≤ 0
CCCCC[C@H](O)/C=C/[C@H]1OC(O)C[C@H](O)[C@@H]1CCCCCCC(=O)O (some centres not stated) [Thromboxane B1],scaled lipid accumulation score,[2],0.131
C#CCCCCCCCCCCCC(O)CC(O)CO (configuration not stated) [Avocadyne],scaled lipid accumulation score,[1],0.005
COc1ccccc1N1CCN(CCCCNC(=O)c2ccc(-c3ccc(C(C)=O)cc3)cc2)CC1,scaled lipid accumulation score,[1],0.934 (active)
COc1ccccc1N1CCN(CCCCNC(=O)c2ccc3ccccc3c2)CC1 [listing 1 of 2 here],scaled lipid accumulation score,,0.307
"COc1ccccc1N1CCN(CCCNc2c(C)c(=O)n(C)c(=O)n2C)CC1 [Urapidil, 5-Methyl-]",scaled lipid accumulation score,[1],≤ 0
COc1ccccc1N1CCN(CCCNc2cc(=O)n(C)c(=O)n2C)CC1 [Urapidil],scaled lipid accumulation score,[1],≤ -0.027
COc1ccc2cccc(N3CCN(CCNC(=O)c4ccc(F)cc4)CC3)c2c1,scaled lipid accumulation score,[1],0.585
"Cc1cccc(C(=O)NCN2CCN(c3ccccc3C#N)CC2)c1 [PD 168,077 maleate]",scaled lipid accumulation score,[1],≤ 0
Cc1cccc(C(=O)NCN2CCN(c3ccccc3C#N)CC2)c1,scaled lipid accumulation score,[1],0.009
Cl.O=C(NCCCCN1CCN(c2cccc(Cl)c2Cl)CC1)c1ccc2c(c1)Cc1ccccc1-2,scaled lipid accumulation score,[1],0.884 (active)
COc1ccccc1N1CCN(CCCNc2cc(=O)n(C)c(=O)n2C)CC1 [Urapidil HCl],scaled lipid accumulation score,[6],≤ 0
same,scaled lipid accumulation score,[1],≤ 0
COc1ccccc1N1CCN(CCCNc2cc(=O)n(C)c(=O)n2C)CC1,scaled lipid accumulation score,[1],≤ 0
COc1cccc(C(=O)NCCN2CCN(c3ccc(Cl)cc3)CC2)c1,scaled lipid accumulation score,[1],0.314
COc1ccccc1N1CCN(CCCNc2cc(=O)n(C)c(=O)n2C)CC1 [Urapidil hydrochloride],scaled lipid accumulation score,,≤ 0
same,scaled lipid accumulation score,[1],≤ 0 and 0.02
COc1ccccc1N1CCN(CCCCNC(=O)c2ccc3ccccc3c2)CC1 [listing 2 of 2 here],scaled lipid accumulation score,[1],1.01 (active)
Cc1nccnc1N1CCCCC1,scaled lipid accumulation score,[1],≤ 0
CCCCCC/C=C\CCCC(=O)CC(=O)N[C@H]1CCOC1=O [N-3-oxo-tetradec-7(Z)-enoyl-L-Homoserine lactone],scaled lipid accumulation score,[2],≤ 0
Cc1ccc(-c2c(-c3nn(C)c4ncnc(N5CC[C@H](N6CCCCC6)C5)c34)cnn2C)cc1,scaled lipid accumulation score,[6],≤ 0
same,scaled lipid accumulation score,[1],0.091
"CCCCCC(=O)CC[C@H]1[C@H](O)CC(=O)[C@@H]1CCCCCCC(=O)O [13,14-dihydro-15-keto Prostaglandin E1]",scaled lipid accumulation score,[2],≤ 0
Cc1cc(Nc2nc(N[C@@H](C)c3ccc(F)cc3)c(C#N)cc2F)n[nH]1,scaled lipid accumulation score,[4],≤ -0.005
same,scaled lipid accumulation score,[5],≤ -0.005
same,scaled lipid accumulation score,[6],≤ 0
same,scaled lipid accumulation score,[1],0.387 and 0.197
O=S(=O)(NO)c1ccccc1 [Piloty's Acid],scaled lipid accumulation score,[2],≤ 0
Cn1cnc2cc3c(Nc4cccc(Br)c4)ncnc3cc21,scaled lipid accumulation score,[6],0.044
CCCCCC=CCC=CCCCCCCCC(=O)OC(CO)CO [2-Linoleoyl Glycerol],scaled lipid accumulation score,[2],0.053
C[C@@H]1C[C@H]2O[C@@H]2/C=C\C=C\C(=O)Cc2c(Cl)c(O)cc(O)c2C(=O)O1 [Radicicol],scaled lipid accumulation score,[2],0.383
O=C(O)CCC/C=C\C[C@@H]1[C@@H](CCC(=O)CCc2ccccc2)[C@H](O)C[C@@H]1O [15-keto Latanoprost (free acid)],scaled lipid accumulation score,[2],≤ 0
CCCCC(CC)CN1CCC(n2cc(CNC)nn2)CC1 (configuration not stated),scaled lipid accumulation score,[1],0.988 (active)
CNCc1cn(C2CCN(CCC(C)CC(C)(C)C)CC2)nn1 (configuration not stated),scaled lipid accumulation score,[1],1.05 (active)
CCCCC(CC)CN1CN(CC(CC)CCCC)CC(C)(N)C1 (configuration not stated) [Hexetidine],scaled lipid accumulation score,,≤ 0
same,scaled lipid accumulation score,[1],0.342
CCCCc1ccc(N=CNO)c(C)c1,scaled lipid accumulation score,[2],0.03
CC(O)(CC(=O)O)CC(=O)O,scaled lipid accumulation score,[1],0.023
CC1(C)[C@H]2CC[C@@]1(C)C(=O)C2 [1r-camphor],scaled lipid accumulation score,[1],≤ 0
O=C(O)[C@H](O)c1ccccc1 [R-(-)-Mandelic Acid],scaled lipid accumulation score,[2],0.02
CSC(=N)NCCC[C@H](N)C(=O)O [S-Methyl-L-thiocitrulline acetate],scaled lipid accumulation score,[1],≤ -0.02
O=C(Nc1ncc(SCCN2CCCC2)s1)[C@]1(c2ccc(S(=O)(=O)C3CC3)cc2)C[C@H]1C1CCCCC1,scaled lipid accumulation score,[1],0.143
O=C(Nc1ncc(SCCN2CCCC2)s1)[C@]1(c2ccc(S(=O)(=O)C3CC3)cc2)C[C@@H]1C1CCCCC1,scaled lipid accumulation score,[6],1.12 (active)
Cn1cccc1/C=C1\C(=O)NC(=O)c2ccccc21,scaled lipid accumulation score,[1],0.017
O=C(Nc1ccccc1)N[C@@H]1C[C@@H](C(=O)O)Nc2cc(Cl)cc(Cl)c21,scaled lipid accumulation score,[1],≤ 0
CC(N)(C(=O)O)c1ccc(C(=O)O)cc1 (configuration not stated),scaled lipid accumulation score,[1],0.151
NC(=O)c1c(NC(=O)C2CC2)sc2c1CCCC2,scaled lipid accumulation score,[3],≤ -0.001
same,scaled lipid accumulation score,[4],≤ -0.001
same,scaled lipid accumulation score,[5],≤ -0.001
same,scaled lipid accumulation score,[1],0.118
"CCN(CC)C(=O)c1ccc(Nc2nc(OCC3CCCCC3)c3[nH]cnc3n2)cc1 [Cdk2 Inhibitor IV, NU6140]",scaled lipid accumulation score,[6],≤ 0
CC1OC2(CS1)CN1CCC2CC1 (configuration not stated) [Cevimeline hydrochloride],scaled lipid accumulation score,[1],≤ 0
